Test results as given in the supplement of paper PMC12645437, “Orthogonal IMiD-Degron Pairs Induce Selective Protein Degradation in Cells” (ACS Chemical Biology, 2025).
The full ranking holds about 8,300 sequences; the median of “log2 fold change of degron read counts, EGFP-low vs EGFP+ sorted cells (limma voom), compound-induced degradation” is about -1.1, and the highest 2% start at about 3.2. What follows is part of a selection rich in the highest values, with near analogues and random picks from the rest.

T1: CRBN, Q96SW2
T1 chain: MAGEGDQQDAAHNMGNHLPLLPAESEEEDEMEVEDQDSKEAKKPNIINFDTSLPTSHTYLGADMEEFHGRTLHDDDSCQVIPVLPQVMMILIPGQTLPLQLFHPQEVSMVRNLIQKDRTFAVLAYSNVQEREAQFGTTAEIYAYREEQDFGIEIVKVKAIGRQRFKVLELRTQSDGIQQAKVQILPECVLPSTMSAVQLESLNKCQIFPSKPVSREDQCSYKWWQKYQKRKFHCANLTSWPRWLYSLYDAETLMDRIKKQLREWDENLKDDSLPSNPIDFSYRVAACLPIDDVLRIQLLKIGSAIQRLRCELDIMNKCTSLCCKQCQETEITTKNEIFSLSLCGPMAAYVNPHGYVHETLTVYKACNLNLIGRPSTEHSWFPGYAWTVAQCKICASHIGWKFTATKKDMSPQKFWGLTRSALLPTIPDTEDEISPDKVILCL


Biological target: T1, CRBN, Q96SW2
Assay: log2 fold change of degron read counts, EGFP-low vs EGFP+ sorted cells (limma voom), compound-induced degradation; higher = more compound-induced degradation of the degron-EGFP fusion; degrons are variants of IKZF1/3 zinc finger 2; compound dose not given here
Settings: Jurkat, 18 h
[1] = compound: compound 19 (5-tert-butyl-thalidomide)
[2] = compound: compound 22 (5-morpholino-thalidomide)
[3] = compound: compound 33 (diphenyl IMiD analogue)
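Also: pooled lentiviral library of zinc finger degron-EGFP fusions in mCherry-positive Jurkat cells, FACS-sorted after compound exposure, with degron abundance counted by next-generation sequencing.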

| Sequence | log2 fold change of degron read counts [1] | log2 fold change of degron read counts [2] | log2 fold change of degron read counts [3] | log2 fold change of degron read counts (compound: thalidomide) |
| --- | --- | --- | --- | --- |
| FSCEVCGARFTQKGNLLRHIKL [46F_47S_49E_50V_52G_53A_54R_55F_67L_, Q9UKT9] | 3.53 | 2.6 | 0.369 | 2.08 |
| FRCEVCGARFTQKGNLLRHIKL [46F_47R_49E_50V_52G_53A_54R_55F_67L_, Q9UKT9] | -1.49 | -2.37 | -0.456 | 0.516 |
| FTCEVCGARFTQKGNLLRHIKL [46F_47T_49E_50V_52G_53A_54R_55F_67L_, Q9UKT9] | 1.77 | 3.04 | 1.75 | 3.26 |
| FTCEVCGALFTQKGNLLRHIKL [46F_47T_49E_50V_52G_53A_54L_55F_67L_, Q9UKT9] | -0.893 | -0.862 | 0.362 | 0.612 |
| FHCEVCGARFTQKGNLLRHIKL [46F_47H_49E_50V_52G_53A_54R_55F_67L_, Q9UKT9] | 2.39 | 2.38 | 0.473 | 0.568 |
| FTCNICGAGFTQKGNLLRHIKL [46F_47T_49N_50I_52G_53A_54G_55F_67L_, Q9UKT9] | 0.378 | 0.88 | 1.61 | 1.21 |
| FSCEICGAEFTQKGNLLRHIKL [46F_47S_49E_50I_52G_53A_54E_55F_67L_, Q9UKT9] | 1.69 | 0.708 | 0.218 | 0.0707 |
| FRCPICGAAFTQKGNLLRHIKL [46F_47R_49P_50I_52G_53A_54A_55F_67L_, Q9UKT9] | 2.26 | 2.26 | 2.48 | 2.19 |
| FQCPICGAAFTQKGNLLRHIKL [46F_47Q_49P_50I_52G_53A_54A_55F_67L_, Q9UKT9] | 2.65 | 3.13 | 2.56 | 3.53 |
| FNCPICGAAFTQKGNLLRHIKL [46F_47N_49P_50I_52G_53A_54A_55F_67L_, Q9UKT9] | 2.96 | 1.85 | 0.954 | 1.13 |
| FVCPICGAAFTQKGNLLRHIKL [46F_47V_49P_50I_52G_53A_54A_55F_67L_, Q9UKT9] | 1.31 | 2.85 | 2.04 | 3.03 |
| FICPICGAAFTQKGNLLRHIKL [46F_47I_49P_50I_52G_53A_54A_55F_67L_, Q9UKT9] | 0.268 | 3.15 | 2.21 | 2.78 |
| FHCPICGAAFTQKGNLLRHIKL [46F_47H_49P_50I_52G_53A_54A_55F_67L_, Q9UKT9] | 3.05 | 2.78 | 2.28 | 1.19 |
| FSCPICGAAFTQKGNLLRHIKL [46F_47S_49P_50I_52G_53A_54A_55F_67L_, Q9UKT9] | 3.12 | 2.69 | 2.7 | 2.11 |
| FYCPICGAAFTQKGNLLRHIKL [46F_47Y_49P_50I_52G_53A_54A_55F_67L_, Q9UKT9] | 2.86 | 3.24 | 2.38 | 0.578 |
| FFCPICGAAFTQKGNLLRHIKL [46F_47F_49P_50I_52G_53A_54A_55F_67L_, Q9UKT9] | 3.15 | 3 | 2.18 | 1.33 |
| FWCPICGAAFTQKGNLLRHIKL [46F_47W_49P_50I_52G_53A_54A_55F_67L_, Q9UKT9] | 3.12 | 3.3 | 2.33 | 1.2 |
| FGCPICGAAFTQKGNLLRHIKL [46F_47G_49P_50I_52G_53A_54A_55F_67L_, Q9UKT9] | 3.57 | 2.61 | 2.88 | 1.63 |
| FKCPICGAAFTQKGNLLRHIKL [46F_47K_49P_50I_52G_53A_54A_55F_67L_, Q9UKT9] | 2.04 | -0.319 | -1.26 | 1.01 |
